Only some compounds are listed: those with a hit (about 3.5% of all), similar ones and a draw of the others.
Bead autofluor – flagged as autofluorescent in microsphere protease counterscreen; compound autofluorescence counterscreen, microsphere flow cytometry; hits give high values; fluorescence intensity (test concentration not listed); 360,000 tested, 3.1% active; in the data active means fluorescence intensity above about 16000; inconclusive means no clear call, values can overlap the other calls
BoNT-A LC inh2 – BoNT A light chain protease inhibition | multiplex microsphere protease substrate cleavage, flow cytometry | inhibition, % at 10 µM | 360,000 tested, 0.17% active | AID 588499; further: plate controls were buffer without enzyme for full effect and enzyme alone for no effect
BoNT F protease – blocks Botulinum neurotoxin F light chain protease; Multiplex microsphere protease cleavage assay, flow cytometry; inhibition, % at 10 µM; 360,000 tested, 0.22% active; in the data active means inhibition above about 35%, passing the limit was not always enough; inconclusive means no clear call, values can overlap the other calls; further: plate controls were buffer without enzyme for full effect and enzyme alone for no effect
Anthrax LF prot – inhibitors of Bacillus anthracis lethal factor protease | P15917 | inhibition, % at 10 µM | multiplex microsphere protease cleavage assay, LF | AID 588501 | 360,000 tested, 0.12% active; further: plate controls were buffer without enzyme for full effect and enzyme alone for no effect
The depositor's hits bear a star; ? = inconclusive. Unless noted, no stated cut-off is given here; in the data, active means inhibition above about 30%; inconclusive means no clear call, values can overlap the other calls; inactive means below that.

SMILES	Bead autofluor	BoNT-A LC inh2	BoNT F protease	Anthrax LF prot
CC1CCCCC1NC(=O)COC(=O)CNC(=O)c1cccc(F)c1 (stereo not drawn)	4267	-1	4	2
O=S(=O)(/N=C(/Nc1cccnc1Cl)c1ccccc1)c1ccccc1	4053	0	-5	0
CC(=O)Nc1ccc(NC(=O)COC(=O)c2ccc(S(=O)(=O)N(C)c3ccccc3)cc2)cc1	4057	0	-5	2
COc1nn(CC(=O)N2N=C(C)CC2(O)C(F)F)cc1[N+](=O)[O-] (stereo not drawn)	3336	0	-5	0
CCn1c(SCC(N)=O)nc2cc(S(=O)(=O)N3CCOCC3)ccc21	3502	0	-1	0
COc1cc(C2CC(=O)N(CC(=O)NCC3CCCO3)c3ccccc3S2)cc(OC)c1OC (stereo not drawn)	2706	0	-1	1
COc1cc(C2=NOC(C(=O)Nc3ccc4c(c3)OCO4)C2)cc(OC)c1OC (stereo not drawn)	3272	1	-33	-12
O=C(Cn1cc([N+](=O)[O-])cn1)N1N=C(C(F)F)CC1(O)C(F)F (stereo not drawn)	22225*	2	4	0
CNc1c([N+](=O)[O-])cnn1-c1ccc(Cl)cc1Cl	18639*	-5	-10	-3
COc1ccc(CNC(=O)CSc2nc3ccccc3n2C(C)=O)cc1	3396	2	13	-14
CCOc1ccc(NC(=O)C2CC=CCC2C(=O)O)cc1 (stereo not drawn)	22332*	0	0	0
CCOC(=O)C1CCN(C(=O)N(C)C)CC1	23160*	0	1	-3
COc1ccc(Cn2nnnc2C(c2cc3ccc(OC)cc3[nH]c2=O)N2CCC(C)CC2)cc1 (stereo not drawn)	31718*	-2	-3	5
CC(C)c1ccc(-c2nnn(Cc3nc4ccccc4s3)n2)cc1	16755*	-2	-7	-4
COCCOC(=O)c1c(C)n(C)c2ccc(OC(=O)c3cccs3)cc12	16814*	-2	-5	-2
COc1ccc(OC)c(C2c3[nH]c4ccccc4c3C[C@H]3C(=O)N(CCCOC(C)C)CC(=O)N23)c1 (stereo partly drawn)	3891	1	32	-4
COc1ccc(NC(=O)C(=O)NCc2ccncc2)c(OC)c1	5011	-1	-3	-3
Cc1cccc(C)c1NC(=O)c1sccc1SCc1cccc(C(F)(F)F)c1	17658*	-4	-6	-2
COC(=O)c1sc2ncccc2c1OCc1ccc(Cl)cc1	?	-2	-6	?
NC(=O)c1ccccc1NC(=O)NC1CCCCC1	22128*	?	-1	-3
Cc1ccc(S(=O)(=O)N2CCC(C(=O)N3CCC3)CC2)cc1	5671	-8	-10	1
CSc1ccccc1NC(=O)COc1ccc(S(=O)(=O)N2CCCC2)cc1	22225*	-3	-6	0
c1ccc2c(c1)oc1c(-c3ccc4nccn4c3)cccc12	3760	2	-4	4
CC(C)(C)c1ccc(C(=O)CC(=O)c2cc(Cl)ccc2O)cc1	21100*	-1	-1	-1
CCOC(=O)c1cccc(NS(=O)(=O)c2c(C)[nH]c(C)c2C(=O)N2CCCC2)c1	5756	1	-5	-1
SMILES	Bead autofluor	BoNT-A LC inh2	BoNT F protease	Anthrax LF prot
COC(=O)CC1C(=O)NCCN1C(=O)c1ccc([N+](=O)[O-])cc1 (stereo not drawn)	3995	2	10	1
Nc1nonc1C(=O)NCCN=Cc1cc(Cc2ccccc2)cc(Br)c1O	17444*	-4	-7	-1
CCn1cc(C(=O)NCc2ccco2)c(=O)c2cc(S(=O)(=O)N3CCc4ccccc4C3)ccc21	20784*	-1	-2	-2
Cc1ccc(C)c(N(CC(=O)N/N=C/c2ccc(-c3ccc([N+](=O)[O-])cc3)o2)S(=O)(=O)c2ccccc2)c1	5236	50*	32	42*
CC1(C)NC(=O)N(CCOCCOc2ccc3ccccc3c2Br)C1=O	21501*	-6	-10	-1
Cc1cccc(C(=O)Oc2coc(CSc3nnc(NC(=O)C4CC4)s3)cc2=O)c1	2570	55*	-3	1
CCOC(=O)c1sc(-c2ccc(Br)cc2)cc1N	18598*	4	2	-3
O=C1CC(Nc2ccc(N3CCOCC3)cc2)C(=O)N1Cc1ccccc1 (stereo not drawn)	22615*	-2	-8	-3
Cc1ccc(C2(c3ccccc3)NC(=O)N(CC(=O)NC3CCS(=O)(=O)C3)C2=O)cc1C (stereo not drawn)	?	-3	-7	-2
Nc1ccn([C@@H]2O[C@H](CNCc3ccc(OCC(=O)Nc4nccs4)cc3)[C@@H](O)[C@H]2O)c(=O)n1	3348	0	0	-4
Cc1cccn2c(=O)c(/C=C(\C#N)S(=O)(=O)c3ccccc3)c(N3CCC(C(N)=O)CC3)nc12	18714*	5	6	1
Cc1cc(C)n(CC(O)COCc2ccccc2)n1 (stereo not drawn)	20483*	?	-3	-1
CCN(CC)C(=O)CSc1nnc(-c2ccco2)n1N	17289*	8	9	-10
Cc1ccc2nc(N3CCN(C(=O)c4ccc(F)cc4)CC3)c(C#N)cc2c1	4690	5	0	0
CCC1Nc2ncnc(N3CCCCC3)c2N(Cc2ccc(OC)cc2)C1=O (stereo not drawn)	3427	0	-11	-2
COc1ccccc1CN(C)C(=O)c1cccc(S(=O)(=O)N2CCc3ccccc3C2)c1	3399	0	-7	2
O=C(Cn1ccc(NC(=O)OCc2ccccc2)nc1=O)NCCCN1CCCC1=O	2981	0	-3	-6
O=C(Nc1cc2c3c(c1)CC(=O)N3CCC2)c1ccco1	5626	1	-10	1
CCOC(=O)c1[nH]c2ccc(Cl)cc2c1NC(=O)c1nonc1C	23712*	-2	-2	-1
COc1ccc(N2CCN(C(C)C(=O)N3CCCC3)CC2)cc1 (stereo not drawn)	5062	-1	-1	-9
Cc1occc1C(=O)NNC(=O)c1ccc(S(=O)(=O)N(C)C)cc1	8367	2	-4	3
Cc1cc(C)n2nc(CCc3ccccc3)nc2n1	23082*	0	3	0
COCCn1c(=NC(=O)c2cc(-c3cccs3)nc3ccccc23)sc2cc(S(N)(=O)=O)ccc21	2383	34*	2	12
COC(=O)c1cc(OC)c(OC)cc1NC(=O)CN1C(=O)c2ccccc2C1=O	5556	-1	-6	-13
Cc1c(C(=O)Nc2ccccc2)sc2nc(-c3ccccc3)cn12	23471*	-1	-1	-2
SMILES	Bead autofluor	BoNT-A LC inh2	BoNT F protease	Anthrax LF prot
CCCCOc1ccc(C(=O)N2CCCC2)cc1	16482*	?	-1	0
CCc1cccc2c(C(=O)CSc3nncn3-c3ccc(OC)cc3)c[nH]c12	2304	1	4	1
Cc1cc(F)ccc1S(=O)(=O)Nc1ccccc1C(=O)NC1CCN(Cc2ccccc2)CC1	5161	1	8	2
COC(=O)c1sc(NC(=O)c2oc3ccccc3c2C)nc1C	2993	0	-3	-5
O=c1[nH]n(-c2ccc(Cl)cc2)c(=O)c(Cl)c1Cl	21602*	?	-3	0
COc1ccc(NC(=S)NCc2ccc3c(c2)cc(C)n3C)cc1	1884	25	-135	-120
Cc1cc(C=C2C(=O)c3ccccc3C2=O)c(C)n1-c1ccc(Cl)cc1	20919*	2	1	5
